This note sets out measurements from PubChem BioAssay.

What is called inhibition is the change of the read-out against control, counted positive when it falls.

Molecules are shown by their SMILES. The source made the active and inactive calls.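 The calls were made as follows: active = mean inhibition over 43.08%, the solvent-only control mean plus 3 SD; inactive = the rest.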

The target in the test is Nuclear receptor coactivator 3 (Homo sapiens) (UniProt Q9Y6Q9). Kind of test: NCOA3 GAL4-fusion reporter inhibition – cell-based, luminescence, quadruplicate, confirmation (AID 588792).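 Also: 0% = DMSO treated cells and 100% = gossypol at 36 µM.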 The note with it: HEK293 GAL4-SRC3 luciferase reporter, at 3.6 µM, active compounds read high. In general terms: In a reporter assay the amount or activity of a reporter protein is the signal.
Chain of Nuclear receptor coactivator 3 (Homo sapiens) (Q9Y6Q9 whole entry, looked up, the tested form may be a part): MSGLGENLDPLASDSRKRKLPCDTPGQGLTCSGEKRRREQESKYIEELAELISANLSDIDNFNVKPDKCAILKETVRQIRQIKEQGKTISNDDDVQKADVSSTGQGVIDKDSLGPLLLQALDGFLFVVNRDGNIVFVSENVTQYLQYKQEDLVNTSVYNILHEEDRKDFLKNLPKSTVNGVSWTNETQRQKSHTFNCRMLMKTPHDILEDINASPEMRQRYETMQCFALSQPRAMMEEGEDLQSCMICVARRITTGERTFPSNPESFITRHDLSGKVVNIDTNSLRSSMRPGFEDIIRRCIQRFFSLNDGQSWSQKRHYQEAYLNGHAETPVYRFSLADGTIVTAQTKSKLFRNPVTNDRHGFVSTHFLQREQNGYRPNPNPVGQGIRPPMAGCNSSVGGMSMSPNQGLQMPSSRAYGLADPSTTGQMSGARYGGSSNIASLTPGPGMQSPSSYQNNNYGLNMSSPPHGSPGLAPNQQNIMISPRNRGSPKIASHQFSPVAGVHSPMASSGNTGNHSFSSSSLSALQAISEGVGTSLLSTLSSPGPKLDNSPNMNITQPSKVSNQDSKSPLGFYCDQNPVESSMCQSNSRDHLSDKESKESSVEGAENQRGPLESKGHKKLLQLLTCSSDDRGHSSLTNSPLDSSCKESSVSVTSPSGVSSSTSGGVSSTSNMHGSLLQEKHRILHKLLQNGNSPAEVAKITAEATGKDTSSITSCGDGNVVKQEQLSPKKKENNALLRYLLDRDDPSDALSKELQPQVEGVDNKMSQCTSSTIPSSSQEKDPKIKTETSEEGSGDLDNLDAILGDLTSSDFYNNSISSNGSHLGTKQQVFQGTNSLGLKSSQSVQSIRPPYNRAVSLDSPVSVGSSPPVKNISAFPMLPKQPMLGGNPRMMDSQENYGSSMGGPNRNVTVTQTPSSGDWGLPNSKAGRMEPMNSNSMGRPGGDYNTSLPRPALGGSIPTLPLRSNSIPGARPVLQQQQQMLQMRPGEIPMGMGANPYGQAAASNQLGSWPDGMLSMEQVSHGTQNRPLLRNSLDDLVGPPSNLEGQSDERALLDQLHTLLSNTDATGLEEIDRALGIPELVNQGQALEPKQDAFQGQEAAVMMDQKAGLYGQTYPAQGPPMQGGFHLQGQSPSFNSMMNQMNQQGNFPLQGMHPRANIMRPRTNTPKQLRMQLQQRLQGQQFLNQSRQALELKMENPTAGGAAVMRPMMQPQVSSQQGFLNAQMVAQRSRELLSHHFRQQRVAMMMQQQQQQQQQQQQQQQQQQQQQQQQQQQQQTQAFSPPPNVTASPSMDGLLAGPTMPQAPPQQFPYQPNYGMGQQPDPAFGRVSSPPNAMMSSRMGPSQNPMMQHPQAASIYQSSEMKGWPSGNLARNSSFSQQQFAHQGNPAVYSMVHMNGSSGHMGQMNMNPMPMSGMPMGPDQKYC
Take `c1cc(CNc2ccc3c(c2)OCCO3)ccn1`: the inhibition was -1.65% (inactive). In the case of `Cc1nn(Cc2ccc(C(=O)Nc3nccs3)cc2)c(C)c1Cl` it was 21.7% (inactive); in that of `CC1CN(S(=O)(=O)c2ccc(C(=O)NCCCn3ccnc3)cc2)CC(C)O1` (stereo unspecified), 87.8% (active); in that of `O=[N+]([O-])c1ccc(Sc2cccc[n+]2[O-])c2nonc12`, 98.7% (active). For the molecule `O=C(NN=Cc1ccccc1O)NN=Cc1ccccc1O`, the inhibition is 48.5% (active). On to `NC(=S)NN=Cc1cc(-c2cccc(N)c2)ccn1`, for which the inhibition was 77.3% (active). Take `Cc1ccc(-c2cc3cccc[n+]3cc2-c2ccc(C)cc2)cc1`: the inhibition was 72.3% (active). Consider `Cc1cc(/C=N/n2cnnc2)c(C)n1-c1ccc(OCc2ccc(Cl)cc2Cl)cc1`, for which the inhibition is 19.7% (inactive). As to `OCC1OC(n2cnc3c(NCc4ccco4)ncnc32)C(O)C1O` (stereo unspecified), the inhibition is 71.1% (active). Take `CCC[N+]1(CC#CCC(c2ccccc2)c2ccccc2)CCCCC1`: the inhibition is 28.8% (inactive).

As for `O=C(N/N=C(\c1ccccc1)c1cccnc1)c1cccc(F)c1`, the inhibition was 37.5% (inactive). `COc1ccc(/C=C/c2cc(-c3ccc(C)cc3)o[n+]2C)cc1`: the inhibition is 65.6% (active). Take `CCN(CC)c1ccc(C(=C2C=CC(=[N+](CC)CC)C=C2)c2ccc(N(CC)CC)cc2)cc1`: the inhibition is 85.3% (active). As for `Cc1ccc(NCCN(C)C)c2c(=O)c3cc(O)ccc3sc12`, the figure is 40.4% (inactive). In the case of `Cc1cc(OCc2nc(N)nc(N)c2-c2ccc(Cl)c(Cl)c2)ccc1[N+](=O)[O-]`, the inhibition is 52.2% (active). `CCC(C)n1ncn(-c2ccc(N3CCN(c4ccc(O)cc4)CC3)cc2)c1=O` (stereo unspecified): the inhibition was 32.4% (inactive).
